Experimental data as given in PubChem BioAssay AID1554 (Broad Institute, 2009).
Out of some 300,000 compounds screened, about 520 (0.17%) were called active. Only a selection was taken, and actives are over-represented in it overall. A number with no mark means an inactive call. Rule as the data show it: active = inhibition above about 50%; inconclusive = no clear call, values can overlap the other calls; inactive = below that.

Assay: PubChem AID 1554
Settings: BJeLR (HRASV12) viability, CellTiter-Glo ATP luminescence, 48 h; hits give high values; concentration not given here

| SMILES | inhibition |
| --- | --- |
| O=C(CNC(=O)c1ccccc1)Oc1ccc([N+](=O)[O-])cc1 | -1.21% |
| Cc1ccc(CNC(=O)c2cccnc2Cl)cc1 | 1.72% |
| COc1cc2c(C(=O)N(C)c3cc(Cl)ccc3OC)cn(C)c(=O)c2cc1OC | -4.19% |
| CCOC(=O)c1c(C)nc(-c2ccccc2)nc1NC(=O)C(C)C | -1.6% |
| O=C(c1cc(-c2ccc(Cl)s2)nc2ccccc12)N1CCOCC1 | -8.28% |
| CCOc1cc(C2C(C(=O)OC(C)C)=C(C)NC3=C2C(=O)CCC3)cc([N+](=O)[O-])c1O (stereo not drawn) | -2.99% |
| Cc1ccc(Oc2nc(-c3ccccn3)nc3ccccc23)cc1 | 4.2% |
| Cc1cccc(-n2ncc(Cl)c(Cl)c2=O)c1 | 90.5% (active) |
| S=c1[nH]ccn1-c1ccc(Cl)cc1 | 1.81% |
| C=CCNc1nc(N)c([N+](=O)[O-])c(NC2CCCCC2)n1 | -1.25% |
| COC(=O)CCSc1cc([N+](=O)[O-])cc2c1c(C1OCCS1)nn2-c1ccccc1 (stereo not drawn) | 3.81% |
| COc1ccccc1N1CCN(C(=O)c2cc(=O)c3cc(C)cc(C)c3o2)CC1 | 58.9% (active) |
| CC(OC(=O)CN1C(=O)C2CCCCC2C1=O)C(=O)Nc1ncc(Cl)cc1Cl (stereo not drawn) | 6.26% |
| O=C(/C=C/c1ccco1)Nc1ccc(Oc2ccccc2)cc1 | 66.3% (active) |
| COc1ccccc1N1CCN(C(=O)c2cc(=O)c3cc(C)ccc3o2)CC1 | 8.05% |
| COC(=O)c1ccc(C(=O)Nc2cc(Cl)ccc2Cl)cc1NC(=O)c1ccccc1C | 5.33% |
| Cc1ccc(Cn2cc(C(=O)NN)c(=O)c3ccc(F)cc32)cc1 | -4.45% |
| NC(=O)CC[C@@H]1NC(=O)[C@H](CO)NC(=O)c2cc([N+](=O)[O-])cc(I)c2NCC[C@@H](C(N)=O)NC1=O | -1.96% |
| CCCCOc1ccc(C(=O)NN2CCN(C)CC2)cc1 | 1.04% |
| CC(C)CN(C(=O)c1cccc(S(=O)(=O)N2CCCCC2)c1)C1CCS(=O)(=O)C1 (stereo not drawn) | 2.4% |
| O=C(NCc1ccc2c(c1)OCO2)c1cc2c(s1)CS(=O)(=O)C2 | 5.68% |
| O=[N+]([O-])c1cc(Br)c(O)c(/C=N/Nc2nc3ccccc3s2)c1 | 7.46% |

| SMILES | inhibition |
| --- | --- |
| CCOC(=O)c1sc(NC(=O)CSc2nc(O)c(Cc3ccccc3)c(=O)[nH]2)nc1C | 5.77% |
| O=C(Nc1ccc(Cl)cc1)/C(=C1\CCCN1)[N+](=O)[O-] | -2.59% |
| CC1(C)Oc2ccc3ccc(=O)oc3c2/C(=N/O)C1=O | 0.973% |
| CCOc1ccc(C(CC(=O)O)NC(=O)C23CC4CC(CC(C4)C2)C3)cc1OC (stereo not drawn) | 8.09% |
| OCCn1c(-c2ccccc2)csc1=Nc1ccccc1 | 3.02% |
| Cc1nnc(SCC(=O)N2c3ccccc3C(C)(c3ccc(Cl)cc3)CC2(C)C)s1 (stereo not drawn) | 13.1% |
| NC(=O)C1CC(=O)N(c2ccc(OCC(=O)NCc3ccccc3)cc2)C1 (stereo not drawn) | -5.85% |
| Cc1cccc(-n2ncc(C#N)c2-n2cccc2)c1 | -4.28% |
| COc1cc(OC)cc(C(=O)N[C@H](C(=O)Nc2nc3ccccc3[nH]2)C(C)C)c1 | 50.8% (active) |
| O=C(Nc1ccc(C(=O)O)cc1)/C(=C\c1ccccc1)NC(=O)c1ccc(Br)cc1 | -0.97% |
| CCCOc1ccccc1C1CC(=O)Nc2cc3c(cc21)OCO3 (stereo not drawn) | 21.8% |
| Cc1ccc2[nH]c(=O)c(CN3CCCCC3)c(-c3ccccc3)c2c1 | 4.95% |
| COc1ccccc1C(=O)NCCn1cc(SCC(=O)NCc2ccco2)c2ccccc21 | -1.46% |
| CCOC(=O)/C(=C\c1ccc([N+](=O)[O-])cc1)C(=O)c1cc(C(C)=O)c(Nc2ccccc2)s1 | 58.8% (active) |
| O=C1CC(N2CCN(C(c3ccccc3)c3ccccc3)CC2)C(=O)N1 (stereo not drawn) | -3.58% |
| O=C(CCC(=O)NNc1nc2ccccc2c2nc(-c3ccccc3)nn12)NCCCN1CCCC1=O | 0.872% |
| CC1(C)CC(=O)C=C(N2CCCC2)C1 | 0.434% |
| Cc1cc(C)n(-c2ccc(C(=O)O)cc2[N+](=O)[O-])n1 | 3.87% |
| COc1cc(/C=C(\C#N)c2nc3ccccc3[nH]2)ccc1O | -5.76% |
| CC(C)CNC(=S)NC(=O)c1ccc(Cl)cc1 | -11.5% |
| COc1ccc(C(C(O)C(=O)c2c[nH]c3ccccc23)N2CCN(c3ccccc3)CC2)cc1 (stereo not drawn) | 0.745% |
| COc1ccc(S(=O)(=O)Nc2ccc3c(c2)OCO3)cc1Cl | 4.86% |

| SMILES | inhibition |
| --- | --- |
| COC(=O)c1ccc(OCC(O)CN(CCO)CC(O)Cn2ccc3ccccc32)cc1 (stereo not drawn) | 1.45% |
| COc1cccc(NC(=O)c2ccccc2N(Cc2ccccc2)S(C)(=O)=O)c1 | 3.05% |
| CN(c1ccccc1)S(=O)(=O)c1cccc(C(=O)NNC(=O)c2ccncc2)c1 | -13.6% |
| CCOc1ccc(OCCSc2nc3ccccc3n2CC(=O)O)cc1 | -3.19% |
| CCCC(C(=O)NC1CCCC1)N(C(=O)Cn1nnc(-c2ccc(C)o2)n1)c1cccc(O)c1 (stereo not drawn) | -0.539% |
| CCc1ccc(OCC2c3cc(OC)c(OC)cc3CCN2C(C)=O)cc1 (stereo not drawn) | -19.6% |
| CC[C@H]1CN2CCc3cc(OC)c(OC)cc3[C@@H]2C[C@@H]1C[C@H]1NCCc2cc(OC)c(OC)cc21 | 71.3% (active) |
| CC(=O)N1CCN(c2ccc(NCc3ccc(C(C)C)cc3)cc2)CC1 | -2.24% |
| COc1ccc(C(=O)O)cc1S(=O)(=O)NCc1cccnc1 | 4.17% |
| Cc1ccc2cc(C#N)c(NCCNC(=S)NCCCN3CCOCC3)nc2c1 | 4.4% |
| CCOc1ccc(C(C)=O)cc1CSc1nnc(-c2ccncc2)n1CCOC | -17.6% |
| CC(=O)NCCc1ccc(S(=O)(=O)N(C)C2CCS(=O)(=O)C2)cc1 (stereo not drawn) | 7.45% |
| CC(=O)c1ccc(Oc2cc(C)nc(-n3nc(C)cc3C)n2)cc1 | 50.8% (active) |
| COc1ccc(C2=NOC(Cn3nc(C(=O)NCc4ccc5c(c4)OCO5)cc3-c3ccccc3)C2)cc1 (stereo not drawn) | 8.13% |
| Cc1ccc(-c2cc(C(F)(F)F)n3ncc(C(=O)N4CCCCC4c4cccnc4)c3n2)cc1 (stereo not drawn) | -3.16% |
| CCOC(=O)c1c(C)[nH]c(C)c1S(=O)(=O)N(C)CC(=O)Nc1ccccc1C | 1.31% |
| CC(C)(C)c1cc(NC(=O)NN2CCOCC2)nn1-c1c(Cl)cc(Cl)cc1Cl | -1.25% |
| CCC(=C/c1sc2ccc3ccccc3c2[n+]1C)/C=C1\Sc2ccc3ccccc3c2N1C | 60.9% (active) |
| COc1ccc(CCNC(=O)COC(=O)Cc2cc(OC)c(OC)c(OC)c2)cc1 | 0.941% |
| Cc1cc(F)ccc1NC(=O)C(C)n1c2ccccc2c2nc(=O)cc(C)n21 (stereo not drawn) | -6.86% |
| COc1ccc2c(c1)CCNC2Cc1ccc(OC)c(O)c1 (stereo not drawn) | -7.5% |
| Cc1ccc(S(=O)(=O)N2CCCC2C(=O)OCc2nc3sc(C)c(C)c3c(=O)[nH]2)cc1 (stereo not drawn) | 2% |

| SMILES | inhibition |
| --- | --- |
| CC1(C)O[C@H]2CC(=O)OCC23[C@H]2CC[C@@]4(C)[C@H](c5ccoc5)OC(=O)[C@H]5O[C@]54[C@]2(C)C(=O)C[C@@H]13 (stereo partly drawn) | 4.22% |
| COc1cc(-c2c(-c3ccc4c(c3)OCO4)noc2C)ccc1F | -5.31% |
| CCOC(=O)CNc1nc(Cl)nc(Nc2ccc(OC)cc2OC)n1 | -1.85% |
| C=CCn1c(SCC(=O)c2ccc(Br)cc2)nnc1C(C)NC(=O)Cc1ccc(OC)cc1 (stereo not drawn) | 2.52% |
| Cc1cc(=O)[nH]c(SCc2ccc(Cl)cc2)n1 | 0.607% |
| CC1CCCC(N2CCN(C(=O)c3ccc(F)cc3)CC2)C1 (stereo not drawn) | -5.87% |
| COc1ccccc1N(C(=O)Cn1nnc2ccccc21)C(C(=O)NCc1ccco1)c1ccc(C)o1 (stereo not drawn) | -3.41% |
| CC(NC(=O)Cn1cc(C(F)(F)F)cc(Cl)c1=O)c1ccccc1 (stereo not drawn) | -4.93% |
| Cc1ccc(OC(=O)c2cncc(Br)c2)c(C)c1 | -5.3% |
| NS(=O)(=O)c1ccc(CNC(=O)c2cnccn2)cc1 | 4.27% |
| CC(C)CC[n+]1ccn(C2=C([O-])c3ccccc3C(=O)/C2=N\S(=O)(=O)c2ccccc2)c1 | -5.54% |
| COc1cc([N+](=O)[O-])ccc1NC(=S)N1CCN(c2ccccn2)CC1 | -1.41% |
| COc1cc(NC(=O)CSC(=S)N2CCCC2)c(OC)cc1Cl | -1.51% |
| COc1ccc(N2CCN(C(C)=C3C(=O)c4ccccc4C3=O)CC2)cc1 | 2.27% |
| CCOC(=O)c1cc2cc3ccccc3cc2oc1=O | -11.8% |
| COc1cc(CN2CCN(Cc3ccc(C)cc3)CC2)c([N+](=O)[O-])cc1OC | 1.71% |
| COc1ccc(S(=O)(=O)N2CCOCC2)cc1NC(=O)COc1ccccc1 | -1.51% |
| CC(C)(C)OC(=O)NC(Cc1ccccc1)C(=O)NC(CSC1CCCCO1)C(=O)NN (stereo not drawn) | 10.4% |
| Cc1c(C(=O)N(Cc2ccccc2)Cc2cccnc2)cnn1-c1ccc(F)cc1 | -6% |
| CCOC(=O)C1=C(c2ccc(OC)cc2)C(=O)c2ccccc2C1=O | 110% (active) |
| CC1(C)CC(=O)C(C=NCCN2CCN(C(=S)Nc3cccc(Cl)c3)CC2)=C(O)C1 | 8.42% |
| CCOC(=O)c1c(C)[nH]c2c1-c1ccccc1C(=O)C2=O | 74.1% (active) |
